Reference: PubChem BioAssay AID1159580 (chemical genetic matrix, 2015)
Values joined by “and” are separate entries in the source; they are usually repeats but may differ in a detail not shown here. Identical values can stand only once. About 2,000 (36%) of roughly 5,500 compounds were called active. Roughly 18% stayed inconclusive and do not appear here. Rule as the data show it: active = normalized growth mostly below about 0.91 (no sharp cut-off); inconclusive = no clear call, values can overlap the other calls; inactive = mostly above about 0.92. The list shows a part of the results.

Assay: chemical genetic growth profiling, strain panel (AID 1159580);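 also: tested at 20 µM; growth read once vehicle control cultures reached saturation at 30 °C; 1 = growth at the plate median or of vehicle wells; lower values mean less growth of the strain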
Conditions: S. cerevisiae deletion strains, growth OD

Measured: normalized growth

O=C1NC(=O)C(=O)C(=O)N1
inactive: locus YAL013W, strain DEP1, active compounds read low 1.01 | locus YAL021C, strain ccr4, active compounds read low 1 | locus YAL026C, strain drs2, active compounds read low 0.991 | locus YAL030W, strain snc1, active compounds read low 0.989 | locus YBL061C, strain skt5, active compounds read low 0.984 | locus YBR009C, strain hhf1, active compounds read low 0.997 | locus YBR021W, strain FUR4, active compounds read low 1.03 | locus YBR023C, strain chs3, active compounds read low 0.997 | locus YBR171W, strain sec66, active compounds read low 0.979 | locus YBR229C, strain ROT2, active compounds read low 1.01 | locus YBR231C, strain swc5, active compounds read low 0.986 | locus YBR279W, strain paf1, active compounds read low 0.993 | locus YCL011C, strain gbp2, active compounds read low 0.996 | locus YCL016C, strain dcc1, active compounds read low 0.995 | locus YCL029C, strain bik1, active compounds read low 0.984 | locus YCL061C, strain MRC1, active compounds read low 0.988 | locus YCL069W, strain vba3, active compounds read low 0.989 | locus YCR088W, strain abp1, active compounds read low 0.984 | locus YDL005C, strain med2, active compounds read low 0.984 | locus YDL035C, strain GPR1, active compounds read low 1.03 | locus YDL040C, strain nat1, active compounds read low 0.988 | locus YDL074C, strain BRE1, active compounds read low 1.04 | locus YDL101C, strain DUN1, active compounds read low 1.02 | locus YDL134C, strain PPH21, active compounds read low 1.02 | locus YDL185W, strain tfp1, active compounds read low 1 | locus YDL192W, strain arf1, active compounds read low 0.998 | locus YDR001C, strain nth1, active compounds read low 0.981 | locus YDR069C, strain doa4, active compounds read low 0.998 | locus YDR101C, strain arx1, active compounds read low 0.995 | locus YDR137W, strain rgp1, active compounds read low 0.999 | locus YDR150W, strain NUM1, active compounds read low 1.02 | locus YDR159W, strain sac3, active compounds read low 0.986 | locus YDR162C, strain NBP2, active compounds read low 1.02 | locus YDR195W, strain ref2 0.962 | locus YDR297W, strain sur2, active compounds read low 0.999 | locus YDR318W, strain mcm21, active compounds read low 0.993 | locus YDR334W, strain swr1, active compounds read low 0.99 | locus YDR335W, strain msn5, active compounds read low 0.995 | locus YDR388W, active compounds read low 0.98 | locus YDR392W, strain spt3, active compounds read low 0.979 | locus YDR502C, strain sam2, active compounds read low 1.01 | locus YEL003W, strain gim4, active compounds read low 0.989 | locus YEL037C, strain rad23, active compounds read low 0.996 | locus YEL061C, strain CIN8 (second series), active compounds read low 0.983 | locus YEL061C, strain CIN8, active compounds read low 1.01 | locus YER015W, strain faa2, active compounds read low 0.992 | locus YER016W, strain bim1, active compounds read low 0.99 | locus YER110C, active compounds read low 0.988 | locus YER111C, strain swi4, active compounds read low 0.986 | locus YER155C, strain BEM2 (second series), active compounds read low 0.98 | locus YER155C, strain BEM2, active compounds read low 1.01 | locus YER167W, strain BCK2, active compounds read low 1.03 | locus YFR010W, strain ubp6, active compounds read low 0.974 | locus YGL078C, strain dbp3, active compounds read low 0.985 | locus YGL086W, strain mad1, active compounds read low 1.01 | locus YGL167C, strain pmr1, active compounds read low 0.987 | locus YGL173C, strain kem1, active compounds read low 0.969 | locus YGL227W, strain vid30, active compounds read low 0.975 | locus YGL240W, strain doc1, active compounds read low 0.99 | locus YGL248W, strain PDE1, active compounds read low 1.02 | locus YGL253W, strain hxk2, active compounds read low 0.993 | locus YGR078C, strain PAC10, active compounds read low 1.02 | locus YGR135W, strain pre9, active compounds read low 1 | locus YGR229C, strain SMI1, active compounds read low 1.03 | locus YGR252W, strain gcn5, active compounds read low 1.03 | locus YHR013C, strain ard1, active compounds read low 0.991 | locus YHR027C, strain rpn1, active compounds read low 0.984 | locus YHR030C, strain SLT2, active compounds read low 1.01 and 0.971 | locus YHR079C, strain IRE1 (second series), active compounds read low 0.991 | locus YHR079C, strain IRE1, active compounds read low 0.971 | locus YHR094C, strain hxt1, active compounds read low 0.994 | locus YHR129C, strain ARP1, active compounds read low 1.01 | locus YHR142W, strain chs7, active compounds read low 0.988 | locus YHR200W, strain rpn10, active compounds read low 0.993 | locus YIL066C, strain RNR3, active compounds read low 1.03 | locus YIL073C, strain SPO22, active compounds read low 0.994 | locus YIL125W, strain kgd1, active compounds read low 1 | locus YIR030C, strain dcg1, active compounds read low 0.992 | locus YJL092W, strain hpr5, active compounds read low 0.991 | locus YJL095W, strain BCK1 (second series), active compounds read low 1 | locus YJL095W, strain BCK1, active compounds read low 1.01 and 0.96 | locus YJL115W, strain asf1, active compounds read low 0.978 | locus YJL129C, strain trk1, active compounds read low 1 | locus YJL134W, strain LCB3, active compounds read low 1.01 | locus YJL154C, strain vps35, active compounds read low 0.985 | locus YJL164C, strain tpk1, active compounds read low 1.01 | locus YJL166W, strain qcr8, active compounds read low 1 | locus YJL168C, strain set2, active compounds read low 0.988 | locus YJL187C, strain SWE1 (second series), active compounds read low 1.01 | locus YJL187C, strain SWE1, active compounds read low 0.989 | locus YJR043C, strain POL32, active compounds read low 1 | locus YJR066W, strain TOR1, active compounds read low 0.974
